# G9a block: qHTS Assay for Inhibitors of Histone Lysine Methyltransferase G9a; Histone-lysine N-methyltransferase EHMT2 (Homo sapiens), Q96KQ7; actives 8.8% (n = 350,000); Potency, µM (top dose mostly 102 µM), inactives show top-dose activity, negative = inhibition, usual class: inhibitors; G9a H3K9 monomethylation, AlphaScreen, 2 h; AID 504332, 2011; further: on the % scale 0 is the no-effect control and ±100 the full control effect; nearly all actives have a fitted effect of over 75% in size
# Target sequence (Q96KQ7 913-1193 limits assumed): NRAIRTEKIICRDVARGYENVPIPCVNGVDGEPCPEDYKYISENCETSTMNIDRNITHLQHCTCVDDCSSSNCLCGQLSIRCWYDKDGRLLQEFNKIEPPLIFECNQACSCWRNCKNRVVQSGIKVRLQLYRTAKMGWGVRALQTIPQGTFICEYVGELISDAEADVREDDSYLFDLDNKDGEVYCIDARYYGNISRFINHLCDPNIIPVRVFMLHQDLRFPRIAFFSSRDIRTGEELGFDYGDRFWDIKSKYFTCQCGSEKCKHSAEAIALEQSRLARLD
#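 G9a (20 nM) preincubated 15 min RT with compounds, then 500 nM biotinylated H3K9 peptide and 20 uM SAM added; 2 h RT reaction. Monomethyl-H3K9 product detected by AlphaScreen with anti-H3K9me1 antibody, streptavidin donor and anti-rabbit IgG acceptor beads.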
# HP1b chromo inh: HTS for Inhibitors of HP1-beta Chromodomain Interactions with Methylated Histone Tails. AlphaScreen HP1-beta / biotin-H3K9me3 peptide binding. Potency, µM (series often up to 114 µM), inactives show at the top dose activity change, negative = inhibition, actives largely listed as inhibitors. actives 0.56% (n = 390,000). AID 540317, 2011; further: nearly all actives have a fitted effect of over 70% in size
# Target sequence (P83916 whole entry, looked up): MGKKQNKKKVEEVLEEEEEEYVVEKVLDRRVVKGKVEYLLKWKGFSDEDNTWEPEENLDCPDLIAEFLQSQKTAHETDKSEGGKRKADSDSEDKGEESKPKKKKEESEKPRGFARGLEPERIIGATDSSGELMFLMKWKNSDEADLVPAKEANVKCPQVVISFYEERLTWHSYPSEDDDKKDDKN
#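 AlphaScreen: HP1-beta (50 nM) preformed 30 min with biotin-H3(1-18)K9me3 peptide (50 nM) in PBS pH 7.4, 0.01% Tween-20. Compound added for 30 min at RT, then streptavidin donor/nickel chelate acceptor beads (10 ug/mL) for 30 min.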
# L3MBTL1 inh: qHTS Assay for the Inhibitors of L3MBTL1; Lethal(3)malignant brain tumor-like protein 1 (Homo sapiens), Q9Y468; AlphaScreen L3MBTL1–H3K9me1 peptide binding; Potency, µM (doses to about 57.1 µM), inactives show at the highest dose activity, negative = inhibition, most hits filed as inhibitors; actives 0.66% (n = 230,000); AID 485360, 2010; further: on the % scale 0 is the no-effect control and ±100 the full control effect; nearly all actives have a fitted effect of over 60% in size
#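 Displacement of a biotinylated histone H3(1-15) peptide monomethylated at Lys9 (75 nM) from L3MBTL1 (50 nM) was measured by AlphaScreen after a 30 min room-temperature compound incubation; cefsulodin titration served as intraplate control.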
# Sfp PPTase inh: qHTS Assay for Inhibitors of Bacillus subtilis Sfp phosphopantetheinyl transferase (PPTase) | Biochemical Sfp PPTase activity, qHTS | Potency, µM, inactives show largest response in the series, negative = inhibition, most hits filed as inhibitors | actives 3.5% (n = 310,000) | 4'-phosphopantetheinyl transferase ffp (Bacillus subtilis), Q9F4F7 | AID 1490, 2009;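 further: the enzyme is Sfp with the accession as filed and its product quenches rhodamine fluorescence; 0% = enzyme reaction without inhibitor and -100% = no enzyme wells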
#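 Reaction rates are the 30-min fluorescence difference (ex 525, em 598 nm) in wells containing 15 nM Sfp, 5 uM rhodamine-CoA and 12.5 uM BHQ-2-YbbR at pH 7.6 with 10 mM MgCl2.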
# BAZ2B block: qHTS Assay for Inhibitors of BAZ2B | AlphaScreen BAZ2B-H3K14Ac peptide displacement | actives 4.4% (n = 360,000) | Potency, µM (doses to about 114 µM), for inactives: top-dose activity change, negative = inhibition, usual class: inhibitors | Bromodomain adjacent to zinc finger domain protein 2B (Homo sapiens), Q9UIF8 | AID 504333, 2011; further: on the % scale 0 is the no-effect control and ±100 the full control effect; nearly all actives have a fitted effect of over 60% in size
#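 AlphaScreen displacement of biotin-H3(5-23)K14Ac peptide (50 nM final) from BAZ2B (50 nM final) in PBS pH 7.4, 0.01% Tween-20; complex preformed 30 min RT, then compounds (top 110 uM) 30 min RT, beads 20 min dark.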
# JMJD2A Tudor inh: qHTS Assay for Inhibitors of JMJD2A-Tudor Domain | Lysine-specific demethylase 4A (Homo sapiens), O75164 | AlphaScreen JMJD2A-Tudor / H3K4me3 peptide binding | Potency, µM (highest dose often 114 µM), without a hit: at the top dose activity change, negative = inhibition, usual class: inhibitors | actives 4.4% (n = 390,000) | AID 504339, 2011; further: on the % scale 0 is the no-effect control and ±100 the full control effect; nearly all actives have a fitted effect of over 50% in size
# The depositor's hits bear a star; u = inconclusive; x = not tested or not shown; [ ] = remark or other dose. The list is not random: actives were taken first. Their share in the collection is about 12%. The call rests on the fitted dose curve; in most records, active means well fitted curve in the direction sought with a large enough effect; inconclusive means small, poorly fitted or top-dose-only effect, or another doubt; inactive means no such curve, though single readings can be large; an effect the other way counts as inactive or inconclusive. Potency means the concentration at half of the fitted maximal effect.
SMILES,G9a block,HP1b chromo inh,L3MBTL1 inh,Sfp PPTase inh,BAZ2B block,JMJD2A Tudor inh
Cc1cc(O)c(CN(C)C)c2c1C(=O)/C(=C/c1ccco1)O2,6.3µM*,-9%,x,-27%,-22%,-26%
CCOC(=O)N1CCN(C(=O)c2oc3ccc(S(=O)(=O)N4CC(C)CC(C)C4)cc3c2C)CC1 (stereo not given),26%[0.501 µM],38%,-5%,-13%,-29%,0%[57.1 µM]
O=C(N/N=C/C=C\c1ccccc1[N+](=O)[O-])c1cc(-c2ccccc2)nc2ccccc12,0%[59 µM],17%,-16%,-2%,-31%,-33%
Cc1ccc(C)c(NC(=S)N(C)CCc2ccccn2)c1,-16%[59 µM],36%,-7%,-30%,-4%,u
Cc1ccc2c(c1)CC1(CN2C)C(=O)OC2(CCCCC2)OC1=O,50µM*,62%,-5%,-5%,2%,-22%[57.1 µM]
COc1cc(CC(=O)Nc2sc3c(c2C(N)=O)CCCC3)cc(OC)c1OC,-12%,19%,x,1%,1%,6%
O=C(N/N=C/c1cc([N+](=O)[O-])ccc1O)Nc1ccccc1,3%,10%,-20%,15%,-19%,u
COc1cccc2c1C(=O)c1c(O)c3c(c(O)c1C2=O)C[C@@](O)(C(=O)CO)C[C@@H]3OC1CC(N)C(O)C(C)O1 (stereo not given in full),u,u,x,-6%,x,u
O=C(O)CC1NC(=S)N(c2ccccc2)C1=O (stereo not given),u,9%,-4%,-8%,11%,u
Cc1c(-c2cc(C(=O)O)c3ccccc3n2)cnn1C,45µM*,32%,-8%,13%,-39%,-12%
Cc1nc(-c2ccc([S+](=O)([O-])N3CCN([S+](=O)([O-])c4c(F)cccc4F)CC3)s2)cs1,x,x,x,x,x,-10%
COC(=O)C(Cc1ccc(O)cc1)NC(=O)CCOc1ccc(OC)cc1 (stereo not given),13%[59 µM],38%,-8%,24%,-5%,-10%
O=C(c1ccccc1O)N1CCOCC1,-1%[59 µM],33%,4%,12%,-2%,2%
S=c1[nH]nc(CCCc2n[nH]c(=S)o2)o1,x,u,x,u,-29%,2.8µM*
COc1ccc([C@]23Cc4cc(OC)c(OC)cc4C(O2)c2c(cc(C)n(Cc4ccccc4)c2=O)O3)cc1,-4%[2.33 µM],x,x,-9%,11µM*,x
CCOC(=O)N1CCN(S(=O)(=O)c2ccc(NC(C)=O)cc2)CC1,x,46%,-5%,1%,2%,-17%
O=c1cc(O)cc(/C=C/c2ccc(O)c(O)c2)o1,4µM*,x,x,x,x,x
CC(CCc1ccccc1)NC(=O)CCNC(=O)c1ccccc1Cl (stereo not given),x,31%,3%,x,x,-1%
COc1ccc(N2CCN(C(=O)c3ccc4nc(N5CCC(C)CC5)sc4c3)CC2)cc1,u,-11%,x,x,u,-33%
COc1cc(NS(=O)(=O)c2ccc(Nc3nc(-c4ccccc4)cs3)cc2)nc(OC)n1,u,-22%,-12%,-7%,50µM*,u
Cc1cc(N2C(=O)C(O)=C(C(=O)c3ccco3)C2c2cccnc2)no1 (stereo not given),25%[59 µM],x,3%,18%,-5%,x
CCc1ccc(S(=O)(=O)NCCc2csc3nc(-c4ccccc4)nn23)s1,1%[59 µM],36%,x,x,-5%,-8%
CCO/C(C)=N/n1c2nc3ccccc3nc2c2c(=O)n(C3CCCC3)c(C)nc21,56µM*,30%,-5%,-10%,-4%,3%
COc1ccc(S(=O)(=O)N2CCOCC2)cc1NC(=O)c1cc2ccccc2o1,45µM*,11%,-12%,x,3%,-27%
O=C(Nc1cccc(-c2nc3cccnc3s2)c1)c1cccc(Br)c1,18µM*,7%,x,x,-18%,-28%
